SENP7 block: inhibitors of human SENP7 protease; AID 434973; recombinant SENP7, Z-RLRGG-aminoluciferin luminescence, 40 min; 330,000 compounds, 1.5% hits; inhibition, % at 5 µM; Q9BQF6;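 active = inhibition above about 50% at the single test dose, limit read from the data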;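 also: plate controls were DMSO with enzyme for no effect and no enzyme buffer wells for full effect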
AHR activator: human AHR activation. P35869. AHR-responsive luciferase reporter cells, luminescence. activation, % at 5 µM. 320,000 compounds, 2.5% hits. AID 2796; in the data active = activation above about 47%;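 also: 0% = vehicle wells and 100% = reference agonist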
Target sequence (P35869 whole entry, looked up): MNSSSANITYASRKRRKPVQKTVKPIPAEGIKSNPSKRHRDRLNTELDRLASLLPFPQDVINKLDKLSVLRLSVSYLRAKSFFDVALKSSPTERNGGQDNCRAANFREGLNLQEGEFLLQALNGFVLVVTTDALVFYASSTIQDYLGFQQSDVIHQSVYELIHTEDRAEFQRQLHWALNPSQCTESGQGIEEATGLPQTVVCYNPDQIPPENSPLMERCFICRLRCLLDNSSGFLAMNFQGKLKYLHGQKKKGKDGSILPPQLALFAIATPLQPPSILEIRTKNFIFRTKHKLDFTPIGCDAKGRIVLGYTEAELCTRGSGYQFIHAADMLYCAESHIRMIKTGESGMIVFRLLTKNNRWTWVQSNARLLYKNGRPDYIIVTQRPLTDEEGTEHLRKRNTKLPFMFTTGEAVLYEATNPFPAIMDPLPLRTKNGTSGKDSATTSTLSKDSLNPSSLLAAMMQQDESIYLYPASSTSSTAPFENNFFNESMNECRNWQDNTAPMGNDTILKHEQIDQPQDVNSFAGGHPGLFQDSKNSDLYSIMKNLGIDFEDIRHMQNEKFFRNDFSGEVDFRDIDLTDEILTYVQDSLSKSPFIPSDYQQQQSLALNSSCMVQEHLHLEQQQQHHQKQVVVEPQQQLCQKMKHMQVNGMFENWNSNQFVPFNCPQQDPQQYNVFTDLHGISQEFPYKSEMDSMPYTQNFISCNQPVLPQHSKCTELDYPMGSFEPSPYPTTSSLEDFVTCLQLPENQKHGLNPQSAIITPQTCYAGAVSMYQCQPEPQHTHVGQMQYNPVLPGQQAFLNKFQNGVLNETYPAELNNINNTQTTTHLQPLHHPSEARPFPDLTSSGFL
SENP6 block: SENP6 protease inhibition; Recombinant SENP6 catalytic domain, aminoluciferin luminescence; inhibition, % at 10 µM; 330,000 compounds, 1.8% hits; AID 2599;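 active = inhibition above about 50% at the single tested dose, limit read from the data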;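 also: plate controls were DMSO wells with enzyme for no effect and DMSO wells lacking enzyme for full effect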
SENP8 block-1: blocks the human protease SENP8; 330,000 compounds, 1.2% hits; inhibition, % at 10 µM; purified SENP8, Z-RLRGG-aminoluciferin cleavage, luminescence; in the data active = inhibition above about 50%
SENP8 block-2: inhibitors of human SENP8 protease. Q96LD8. recombinant SENP8, Nedd8 substrate fluorescence. inhibition, % at 20 µM. 360,000 compounds, 0.64% hits. AID 602440; in the data active = inhibition mostly above about 40%, no sharp cut-off; inactive = mostly below about 27%
EBI2 block: EBI2 (human) antagonism. inhibition, % at 5 µM. EBI2 beta-arrestin recruitment, luminescence, 7a,25-OHC stimulated. 360,000 compounds, 0.81% hits. AID 651636; in the data active = inhibition above about 38%;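 also: enzyme fragment complementation signal reports receptor beta-arrestin coupling in cells; 0% = agonist plus DMSO wells and 100% = wells without agonist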
SENP8 conf: confirmation of human SENP8 protease inhibitors | inhibition, % at 12.5 µM | 6,200 compounds, 40% hits | shares compounds with SENP7 block | Recombinant SENP8, Z-RLRGG-aminoluciferin luminescence, 60 min;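 active = mean inhibition across replicates above about 50%, limit read from the data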
SENP6 confirm: human SENP6 inhibition, confirmed. shares compounds with SENP7 block. recombinant SENP6, Z-RLRGG-aminoluciferin luminescence. inhibition, % at 12.5 µM. 6,200 compounds, 58% hits. AID 488915
SENP7 confirm: confirmation of human SENP7 protease inhibitors; inhibition, % at 12.5 µM; 6,200 compounds, 69% hits; shares compounds with SENP7 block; AID 488917; recombinant SENP7, Z-RLRGG-aminoluciferin luminescence, 40 min
Casp3 SENP sel: caspase-3 inhibition (SENP selectivity assay); AID 488918; shares compounds with SENP7 block; 6,200 compounds, 60% hits; inhibition, % at 12.5 µM; purified caspase-3, Z-DEVD-aminoluciferin luminescence, 60 min;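 active = mean inhibition above about 50%, limit read from the data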;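 also: plate controls were enzyme with DMSO for no effect and wells without caspase-3 for full effect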
Luc interf: interferes with luciferase luminescence in SENP counter-screen. Pre-incubated SENP8/Z-RLRGG-aminoluciferin, luciferase luminescence interference. shares compounds with SENP7 block. inhibition, % at 12.5 µM. AID 488919. 6,200 compounds, 39% hits;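 active = mean inhibition above about 50% when retested at one dose, limit read from the data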;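 also: plate controls were DMSO wells with completed reaction for no effect and substrate without enzyme for full effect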
Starred values were filed as active, the others as inactive; . = no result given; ! = a repeat was not active. A selection: hits, their analogues and other compounds. The true share with any hit is near 5%.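 The calls were made as follows, unless noted: active = mean inhibition above about 50% in the one-dose retest (limit read from the data); inactive = the rest.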

SMILES	SENP7 block	AHR activator	SENP6 block	SENP8 block-1	SENP8 block-2	EBI2 block	SENP8 conf	SENP6 confirm	SENP7 confirm	Casp3 SENP sel	Luc interf
O=C(COC(=O)CCCNC(=O)c1ccc(Cl)cc1)Nc1ccc(Br)cc1	0	0	-18	-12	15	-7	.	.	.	.	.
c1ccc(-c2n[nH]c(-c3ccccn3)n2)nc1	59*	12	66*!	26	6	-8	53*	51*	78*	84*	61*
N#Cc1ccc(N2Cc3ccccc3C2=NC(=O)c2cccnc2Cl)cc1	11	-6	27	-1	-18	-9	.	.	.	.	.
COc1ccc2c(=O)c(-c3nc(C)cs3)coc2c1	96*	21	93*	91*	-41	0	-7	53*	84*	76*	57*
CC(/C=N/NC(=O)c1ccccc1F)=C\c1ccccc1	43	-5	58*	28	2	9	48	41	70*	52*	54*
O=C(COC(=O)Cn1nnc2ccccc21)NC1CCCC1	-2	0	12	1	15	-7	.	.	.	.	.
CC(C)N(CCO)C(=O)CCc1nnc(Cc2cccc(C(F)(F)F)c2)o1	-6	2	-16	-8	14	-6	.	.	.	.	.
COc1ccccc1/C=C1\SC(=S)N(CCC(=O)Nc2ccc(C(=O)O)c(O)c2)C1=O	8	0	72*	64*	20	-5	77*	76*	79*	15	81*
Cn1c2ccccc2c2nnc(N/N=C/c3ccc(O)cc3)nc21	4	4	-5	9	23	-11	.	.	.	.	.
CC1(C)NC(=O)N(CC(=O)Nc2ccc(-n3cnnn3)cc2)C1=O	-11	1	-4	-23	14	-3	.	.	.	.	.
COc1ccc2c(c1)CCc1c-2n[nH]c1C(=O)NCCC(C)C	60*	-3	48	56*	9	10	23	54*	85*	52*	10
O=C(O)c1cccc(Nc2ncnc3sccc23)c1	86*	1	91*	80*	-19	-8	92*	91*	100*	64*	88*
COCCNC(=S)N1CCC(C(=O)c2ccc(C)cc2)CC1	7	1	-12	2	10	-3	.	.	.	.	.
O=C(Nc1ccc2ccccc2c1)c1ccccc1F	92*	13	86*	82*	8	5	64*	89*	98*	82*	88*
CCCCN(C)C(=O)c1cc2cc3ccc(OC)cc3nc2o1	76*	7	80*	65*	-287	-2	72*	71*	92*	85*	24
O=C(c1cc(-c2ccncc2)nc2ccc(Cl)cc12)N1CCN(C(=O)C2CCCO2)CC1 (configuration not stated)	0	15	1	0	11	-8	.	.	.	.	.
N/C(=N\OC(=O)c1ccco1)c1ccccn1	78*	-2	76*	49	17	-8	62*	62*	91*	92*	76*
C=C1CC[C@@H]2[C@](C)(CO)[C@H](O)CC[C@@]2(C)[C@@H]1C/C=C1/C(=O)OCC1O (some centres not stated)	.	.	.	.	3	-5	.	.	.	.	.
Cc1cc(C(=O)N/N=C/C(Cl)=C/c2ccccc2)c(C)o1	53*	35	49	28	21	19	36	36	75*	42	40
Cc1oc2ccc(OCc3ccccc3F)cc2c1C(=O)O	24	0	77*	53*	13	-2	61*	57*	83*	74*	69*
Cc1cccnc1Nc1nc(-c2ccc(O)c(O)c2)cs1	66*	3	92*	92*	11	0	89*	89*	96*	45	86*
C=CCn1c(SCC(=O)NC2CCCC2)nnc1-c1ccccn1	2	-2	-7	0	6	-11	.	.	.	.	.
CC(=O)NC1(C(F)(F)F)C(=O)Nc2c1c(=O)[nH]c(=O)n2CC(C)C (configuration not stated)	7	1	-9	3	-7	3	.	.	.	.	.
COc1ccc2[nH]c(C(=O)Nc3cccc(C)n3)cc2c1	86*	2	91*	85*	-482	6	92*	92*	100*	92*	58*
CCOc1ccc(CCNC(=O)c2ccc(CS(=O)Cc3ccccc3Cl)o2)cc1 (configuration not stated)	17	1	-22	-2	5	-2	.	.	.	.	.
SMILES	SENP7 block	AHR activator	SENP6 block	SENP8 block-1	SENP8 block-2	EBI2 block	SENP8 conf	SENP6 confirm	SENP7 confirm	Casp3 SENP sel	Luc interf
O=c1c2ccccc2oc2ccc(-c3ccc4[nH]ccc4c3)cc12	48	13	53*	44	-81	20	17	36	57*	18	17
CC(C)N1CCN(Cc2ccc3c(c2)Cc2ccccc2-3)CC1CCO (configuration not stated)	0	2	4	-12	11	7	.	.	.	.	.
CSc1ccc(NC(=O)Nc2cc(C)ccn2)cc1	78*	-7	49	29	18	7	13	30	31	35	11
COc1ccc(N=CC2=C(O)c3ccccc3C2=O)c(OC)c1	99*	54*	90*	95*	50*	17	53*	96*	102*	88*	3
O=C(Oc1ccc(-n2cnnn2)cc1)c1ccccc1	3	0	-4	-13	13	-6	.	.	.	.	.
Cc1nc(N2CCOCC2)[nH]c(=O)c1C(O)C(Cl)(Cl)Cl (configuration not stated)	7	11	-6	-1	18	-8	.	.	.	.	.
Cc1nc(C)c(C(=O)Nc2ncc([N+](=O)[O-])s2)o1	89*	-2	98*	95*	22	3	98*	98*	102*	98*	96*
N#CCC(=O)c1sccc1-n1cccc1	10	12	31	9	-18	-1	.	.	.	.	.
CNC(=O)CSc1nnc(-c2ccccc2F)n1CCc1ccccc1	3	-1	1	-1	12	-1	.	.	.	.	.
OCCCNc1ncnc2sc3c(c12)CCN(Cc1ccccc1)C3	19	5	54*	26	-278	1	4	18	9	3	-1
COc1ccc(/C=C2/SC(=O)NC2=O)cc1	62*	8	86*	71*	6	3	81*	76*	89*	74*	84*
O=C(Nc1ccccc1)O/N=C/c1ccc(F)cc1	59*	3	68*	42	15	8	67*	65*	89*	75*	48
O=C(O)CCC(=O)N1CCN(c2ncccn2)CC1	-5	-2	2	-5	-11	-19	.	.	.	.	.

Assay outcomes as filed in PubChem.
